Screening data deposited in PubChem BioAssay by Broad Institute.
ALR inh: inhibitors of human sulfhydryl oxidase ALR. P55789. purified ALR, DTT oxidation, H2O2 HRP-luminol luminescence. inhibition, % (test concentration not listed). 290,000 tested, 3.8% active. AID 485317;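 active = mean replicate inhibition above about 79%, with every replicate also reaching it, limit read from the data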
N-glyco inh: blocks N-linked glycosylation in D54 reporter cells. D54 ERlucT glycosylation luciferase reporter, 24 h; percent of 100 nM tunicamycin response. reporter increase, % at 12.5 µM. 360,000 tested, 0.23% active. AID 588692;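 active = mean luciferase reporter signal, scaled so untreated is 0 and the glycosylation-blocking control 100, at or above a set limit in every replicate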;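 also: luciferase carries N-glycosylation sites so blocking glycosylation raises the light; 0% = median of neutral control wells and 100% = median of 100 nM tunicamycin wells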
CDK5 p35 inh: inhibitors of human CDK5/p35 kinase. Q00535+Q15078. Recombinant CDK5/p35, ADP-Glo luminescence, 60 min. inhibition, % at 10 µM. 330,000 tested, 0.01% active. AID 488839;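 active = highest replicate inhibition of at least 50% and at least 75% of replicates reaching 50%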;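 also: plate controls were DMSO neutral control for no effect and GW8510 at 10 µM for full effect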
Mot1-301 SUMO: inhibitors of SUMOylation pathway: yeast Mot1-301 growth rescue. AID 2716. S. cerevisiae Mot1-301 growth rescue, ATP luminescence, 38.5C; percent above DMSO median, 100 means doubled. 320,000 tested, 1% active. growth rescue, % at 18.8 µM;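 active = every valid replicate shows activation above 250% relative to neutral control wells; inactive = the rest, any valid replicate at or below 250%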;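 also: OY570 slx delta 5 strain wells were the positive control but not used for scaling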
Casp6 inh: inhibitors of human caspase-6 | inhibition, % at 12.5 µM | 350,000 tested, 0.53% active | AID 686996 | purified caspase-6, Z-VEID-R110 cleavage fluorescence | P55212;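 active = mean inhibition across replicates at least about 35%, with every replicate also reaching that limit, limit read from the data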;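 also: 0% = median of neutral control wells and 100% = no fluorescence left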
NSD2 inh: NSD2 (human) methyltransferase inhibition | O96028 | NSD2 peptide methylation, AlphaScreen, 120 min | inhibition, % at 12.5 µM | 310,000 tested, 0.54% active; in the data active = inhibition above about 50%
Target sequence (O96028 whole entry, looked up): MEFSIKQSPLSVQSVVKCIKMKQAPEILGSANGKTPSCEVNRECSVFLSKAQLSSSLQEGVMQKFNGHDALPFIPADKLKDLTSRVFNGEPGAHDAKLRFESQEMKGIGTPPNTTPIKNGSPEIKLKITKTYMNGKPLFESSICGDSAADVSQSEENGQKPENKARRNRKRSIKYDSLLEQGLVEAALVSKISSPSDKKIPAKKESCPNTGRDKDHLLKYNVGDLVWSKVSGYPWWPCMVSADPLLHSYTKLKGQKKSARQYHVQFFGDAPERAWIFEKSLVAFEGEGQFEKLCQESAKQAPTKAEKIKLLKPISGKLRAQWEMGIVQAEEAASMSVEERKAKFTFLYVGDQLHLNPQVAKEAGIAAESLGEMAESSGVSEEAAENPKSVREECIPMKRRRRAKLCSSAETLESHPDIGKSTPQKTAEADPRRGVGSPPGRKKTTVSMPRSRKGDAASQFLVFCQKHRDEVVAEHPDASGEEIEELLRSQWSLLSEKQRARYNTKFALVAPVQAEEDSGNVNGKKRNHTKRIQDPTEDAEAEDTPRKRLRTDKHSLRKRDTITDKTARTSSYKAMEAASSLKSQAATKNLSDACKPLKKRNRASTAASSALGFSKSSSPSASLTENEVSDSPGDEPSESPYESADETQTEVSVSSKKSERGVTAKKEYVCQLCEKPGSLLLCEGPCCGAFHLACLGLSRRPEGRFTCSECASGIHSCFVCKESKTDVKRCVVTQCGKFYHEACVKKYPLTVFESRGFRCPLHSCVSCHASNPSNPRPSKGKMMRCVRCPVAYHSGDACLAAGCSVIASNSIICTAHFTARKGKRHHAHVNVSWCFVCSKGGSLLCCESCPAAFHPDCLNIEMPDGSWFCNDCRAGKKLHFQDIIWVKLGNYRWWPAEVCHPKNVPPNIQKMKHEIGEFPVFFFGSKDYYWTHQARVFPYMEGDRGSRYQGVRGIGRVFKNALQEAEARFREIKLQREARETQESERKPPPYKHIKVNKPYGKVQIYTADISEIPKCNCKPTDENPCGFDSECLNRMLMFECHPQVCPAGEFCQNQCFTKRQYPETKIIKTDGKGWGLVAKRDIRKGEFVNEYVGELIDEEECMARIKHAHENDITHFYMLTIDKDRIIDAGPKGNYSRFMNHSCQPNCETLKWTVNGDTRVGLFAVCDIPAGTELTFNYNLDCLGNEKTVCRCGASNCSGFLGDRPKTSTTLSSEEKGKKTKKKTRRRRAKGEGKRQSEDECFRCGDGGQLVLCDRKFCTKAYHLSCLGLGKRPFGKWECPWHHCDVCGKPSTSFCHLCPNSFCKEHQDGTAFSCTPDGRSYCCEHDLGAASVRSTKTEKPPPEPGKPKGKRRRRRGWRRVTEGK
Numbers without * were called inactive; i = inactive; / = no result given; ! = not active in a repeat. Shown are actives, neighbours in structure and some others; about 3.9% of the full set was active somewhere.

SMILES	ALR inh	N-glyco inh	CDK5 p35 inh	Mot1-301 SUMO	Casp6 inh	NSD2 inh
CC(C)n1cnc2cc(NCc3ccco3)ccc21	84*	4	-15	-4	18	12
O=C(COC(=O)/C=C/c1ccco1)NCc1ccccc1Cl	3	4	-1	-14	5	-3
C[C@@H]1CN([C@H](C)CO)C(=O)c2cccc(NC(=O)Nc3ccc(F)cc3)c2O[C@H]1CN(C)Cc1ccc2c(c1)OCO2	/	/	/	/	2	/
COc1ccc(CN(C)C[C@@H]2Oc3ccc(NC(=O)Nc4c(C)noc4C)cc3CC(=O)N([C@H](C)CO)C[C@@H]2C)cc1	/	/	/	/	-2	/
CCN(CC)CC(=O)c1ccc(-c2ccccc2)cc1	99*	1	0	-2	/	11
CC(C)n1cnc2cc(NCc3ccccn3)ccc21	74	-1	1	-2	2	-1
CC(=O)NC(=S)Nc1cccc([N+](=O)[O-])c1	6	0	2	16	6	-1
COC(=O)CCS(=O)(=O)c1cc(Cl)ccc1Cl	95*	0	0	-20	/	-3
CC(=O)Nc1cccc(-c2csc(Nc3ccc(C)cn3)n2)c1	99*	-13	1	22	/	0
O=C(NC(=S)NNC(=O)c1ccccc1[N+](=O)[O-])c1ccccc1	96*	2	2	10	/	-2
Cc1sc2nc(CSC(C)C(=O)Nc3ccccn3)[nH]c(=O)c2c1C (stereo unspecified)	3	4	0	13	9	-2
CN(CC(=O)Nc1ccccc1Cl)C(=O)c1cccc(-n2cccc2)c1	2	1	0	63	0	1
N#CCCN(C(=O)CSc1ccc2c(c1)OCCO2)c1ccc(F)cc1	98*	3	0	160	/	3
CC(C)NC(=O)/C(C#N)=C\c1ccc(N(C)C)o1	97*	-1	0	-8	4	5
C[C@H]1CN([C@@H](C)CO)C(=O)c2cccc(NC(=O)c3nc4ccccc4s3)c2O[C@@H]1CN(C)C(=O)Nc1ccccc1	/	/	/	/	2	/
COc1cc(/C=N/NC(=O)C2C3CCCCC32C)cc(Br)c1O (stereo unspecified)	86*	-1	-2	3	/	1
C[C@@H]1CN([C@H](C)CO)C(=O)Cc2cc(NC(=O)Nc3ccc(C(F)(F)F)cc3)ccc2O[C@@H]1CN(C)S(C)(=O)=O	/	/	/	/	1	/
Cn1cnc([N+](=O)[O-])c1Oc1ccc2ccccc2c1	0	47*	0	-16	/	0
C[C@@H]1CCCCO[C@@H](CN(C)Cc2ccc3c(c2)OCO3)[C@@H](C)CN([C@@H](C)CO)C(=O)c2cc(NC(=O)CCCN(C)C)ccc2O1	/	/	/	/	-34	/
NC(=S)N/N=C/c1ccc(-c2ccccc2)o1	98*	-1	1	4	1	2
CC1CC(C)CN(S(=O)(=O)c2cccc3cccnc23)C1 (stereo unspecified)	92*	-2	0	-9	-1	/
O=C(/C=C/c1cccc([N+](=O)[O-])c1)c1ccc2c(c1)OCCO2	96*	31*	-1	-9	1	1
O=C(O)c1ccccc1CSC1=NCCS1	98*	4	-2	-8	/	2
COC(=O)C(CC#Cc1ccc2c(c1)[C@]1(C(=O)N2)[C@H](c2ccccc2OCCO)N2[C@H](c3ccccc3)[C@H](c3ccccc3)OC(=O)[C@H]2[C@@H]1C(=O)N1CCN(c2ncccn2)CC1)C(=O)OC	/	/	/	/	-1	/
Oc1cccc(Nc2ccccc2)c1	99*	-1	0	-23	-5	/
SMILES	ALR inh	N-glyco inh	CDK5 p35 inh	Mot1-301 SUMO	Casp6 inh	NSD2 inh
Cc1ccc(NC2=C(Cl)C(=O)OC2OC(=O)c2ccco2)c(C)c1 (stereo unspecified)	99*	6	0	-3	/	2
O=C1OCC(CO)(CO)N=C1NNc1ccc(Cl)c(Cl)c1	100*	3	0	63	-3	0
COc1ccccc1-c1n[nH]c(=S)n1-c1ccccc1	93*	2	2	-5	/	0
CC(NC(=O)COc1ccc(Br)cc1)C(=O)O (stereo unspecified)	-1	2	1	-31	-3	/
COc1ccc(OC)c(C(O)c2nc3ccccc3n2C(C)C)c1 (stereo unspecified)	-9	-2	-1	304*	/	1
COP(=O)(OC)C(Nc1ccc(C)cc1)c1ccc([N+](=O)[O-])cc1 (stereo unspecified)	83*	4	0	2	1	0
Cc1ccc2nc(N3C(=O)C(O)=C(C(=O)c4ccco4)C3c3ccc(C)o3)sc2c1 (stereo unspecified)	89*	0	2	-11	0	/
CO[C@@H](CN(C)S(=O)(=O)c1ccccc1)[C@H](C)CN(Cc1ccccc1Cl)[C@@H](C)CO	/	/	/	/	2	/
CC(C)C#Cc1ccc([C@@H]2[C@H](CO)N3C(=O)CN(C(=O)NC4CCCCC4)C[C@@H]23)cc1	/	/	/	/	1	/
Cc1cc(/C=C2/C(=N)N3C(=NC2=O)SN=C3S(C)(=O)=O)c(C)n1-c1ccccc1F	91*	-1	3	-5	/	8
C[C@@H]1CCCCO[C@@H](CN(C)S(C)(=O)=O)[C@@H](C)CN([C@H](C)CO)C(=O)c2cc(NC(=O)Cc3ccccc3)ccc2O1	/	/	/	/	1	/
Cc1cccc(C(=O)NCC(c2ccco2)N2CCc3ccccc32)c1 (stereo unspecified)	49	-1	0	-5	11	3
O=C(CSc1n[nH]c(=O)[nH]c1=O)Nc1ccc(SC(F)F)cc1	99*	1	1	-2	-2	1
COc1ccc2c3c(n(C)c2c1)[C@H](CO)N(S(C)(=O)=O)CC31CCN(CC2CCCC2)CC1	/	/	/	/	-2	/
C[C@@H]1CN([C@@H](C)CO)C(=O)Cc2cc(NC(=O)C3CCCCC3)ccc2O[C@@H]1CN(C)C(=O)Nc1ccc(F)cc1	/	/	/	/	1	/
COC(=O)c1cc(Br)c(=O)n(CCc2ccc(O)cc2)c1	90*	2	1	-4	/	-1
CCN(CC)c1ccc2cc(C(C)=O)c(=O)oc2c1	0	3	0	-4	-2	-3
O=C(CNC(=O)c1cccs1)NCC(=O)OCC(=O)c1ccc([N+](=O)[O-])cc1	96*	1	-2	-22	0	15
CCC1(c2ccccc2)NC(=O)N(CC(=O)N(C)CC(=O)Nc2c(C)cccc2C)C1=O (stereo unspecified)	-4	1	1	31	-2	1
CC(=O)Nc1sc(N/N=C\c2ccccc2)nc1-c1cccs1	13	-6	-4	-6	5	2
Cc1ccc(Cc2nnc(SCC(=O)Nc3ccccc3)n(N)c2=O)cc1	98*	-3	-3	-7	2	-2
COc1cc(/C=C/C(=O)OCC(=O)NCc2ccccc2OC)ccc1O	84*	0	1	-11	-4	0
Cc1ccc(S(=O)(=O)Nc2ccc3c(c2)C(=O)N([C@@H](C)CO)C[C@H](C)[C@@H](CN(C)C(=O)Nc2ccc4c(c2)OCO4)OCCCC[C@H](C)O3)cc1	/	/	/	/	1	/
